Holding throughout (experiment): DAPPL (digital affinity profiling via proximity ligation, sequencing); 10 mM Tris-HCl pH 7.5, 50 mM NaCl, 1 mM DTT, 4% glycerol, room temperature, 30 min; GST-TFs on glutathione beads, 16-mer random dsDNA library, 0.1% formaldehyde crosslink after washing; high values mean tight binding
One test concerns the target T1, FEV (Homo sapiens, UniProt Q99581 1-238).
T1 sequence: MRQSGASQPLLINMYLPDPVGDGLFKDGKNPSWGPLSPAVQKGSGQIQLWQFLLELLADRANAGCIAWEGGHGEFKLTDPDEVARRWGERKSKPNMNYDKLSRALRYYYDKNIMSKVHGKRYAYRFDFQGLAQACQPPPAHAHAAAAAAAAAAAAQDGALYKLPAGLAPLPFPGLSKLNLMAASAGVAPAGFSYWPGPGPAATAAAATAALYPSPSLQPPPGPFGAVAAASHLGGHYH
As to conditions: protein: recombinant; tags: N-terminal GST; dsDNA, one strand shown. In a few lines:
(§1)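 A tag-only sample was pooled with DNA-barcoded human transcription factors that had been expressed in yeast as GST fusions and captured on glutathione beads. The pools were incubated for 30 min at room temperature with 200 nmole of a random double-stranded 16-mer DNA library in Tris/NaCl/DTT/glycerol buffer, then washed, crosslinked with 0.1% formaldehyde, proximity-ligated (BsaI/T4 ligase, 1 h, 37 °C), PCR-amplified and sequenced on an Illumina NextSeq500. Binding signal is each hexamer's read frequency for a factor divided by its frequency for the tag-only sample.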

In another test the target is ETV5 (Homo sapiens, UniProt P41161 1-510). The following applies: protein: recombinant; tags: N-terminal GST; dsDNA, one strand shown. In a few lines: as §1
Another test addresses HSF1 (Homo sapiens, UniProt Q00613 1-529). The following applies: protein: recombinant; tags: N-terminal GST; chain copies: 3; dsDNA, one strand shown. In a few lines: as §1
Another test addresses T2, SPIC (Homo sapiens, UniProt Q8N5J4 1-248).
T2 sequence: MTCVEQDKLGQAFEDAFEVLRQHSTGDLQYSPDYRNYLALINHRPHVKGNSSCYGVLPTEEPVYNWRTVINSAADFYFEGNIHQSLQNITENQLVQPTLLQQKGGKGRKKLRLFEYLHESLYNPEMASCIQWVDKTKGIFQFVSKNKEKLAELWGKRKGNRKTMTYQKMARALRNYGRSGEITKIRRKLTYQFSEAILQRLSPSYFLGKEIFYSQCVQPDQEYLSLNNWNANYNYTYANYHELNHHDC
As to conditions: protein: recombinant; tags: N-terminal GST; dsDNA, one strand shown. In a few lines: as §1

The target in the next test is ELF4 (Homo sapiens, UniProt Q99607 1-663). As to conditions: protein: recombinant; tags: N-terminal GST; dsDNA, one strand shown. The gist of the method: as §1
The target in another test is T3, ELK4 (Homo sapiens, UniProt P28324-2 1-405).
T3 sequence: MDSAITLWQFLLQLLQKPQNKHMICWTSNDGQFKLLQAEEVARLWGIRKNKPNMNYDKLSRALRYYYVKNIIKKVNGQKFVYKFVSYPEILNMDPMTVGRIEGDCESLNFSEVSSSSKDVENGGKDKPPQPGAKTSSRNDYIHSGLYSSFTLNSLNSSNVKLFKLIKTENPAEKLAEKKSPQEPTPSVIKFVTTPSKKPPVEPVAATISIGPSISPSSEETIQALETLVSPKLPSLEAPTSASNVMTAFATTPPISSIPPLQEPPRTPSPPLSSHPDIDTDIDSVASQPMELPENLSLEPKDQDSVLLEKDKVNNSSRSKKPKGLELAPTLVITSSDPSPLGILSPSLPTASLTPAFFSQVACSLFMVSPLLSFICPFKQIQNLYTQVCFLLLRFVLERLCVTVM
As to conditions: protein: recombinant; tags: N-terminal GST; dsDNA, one strand shown. The gist of the method: as §1

A further test addresses T4, ETV2 (Homo sapiens, UniProt O00321 1-342).
T4 sequence: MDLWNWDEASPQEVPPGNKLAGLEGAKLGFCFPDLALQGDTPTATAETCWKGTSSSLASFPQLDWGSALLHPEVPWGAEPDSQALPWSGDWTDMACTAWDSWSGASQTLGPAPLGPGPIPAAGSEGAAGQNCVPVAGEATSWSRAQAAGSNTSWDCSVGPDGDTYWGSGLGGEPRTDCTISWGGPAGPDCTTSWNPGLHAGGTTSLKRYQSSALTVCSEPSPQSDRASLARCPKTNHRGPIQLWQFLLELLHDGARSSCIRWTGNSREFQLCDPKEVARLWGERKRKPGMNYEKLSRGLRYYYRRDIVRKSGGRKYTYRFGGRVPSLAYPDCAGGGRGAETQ
The following applies: protein: recombinant; tags: N-terminal GST; dsDNA, one strand shown. The gist of the method:
as §1

The next test has as its target T5, ELF3 (Homo sapiens, UniProt P78545 1-371).
T5 sequence: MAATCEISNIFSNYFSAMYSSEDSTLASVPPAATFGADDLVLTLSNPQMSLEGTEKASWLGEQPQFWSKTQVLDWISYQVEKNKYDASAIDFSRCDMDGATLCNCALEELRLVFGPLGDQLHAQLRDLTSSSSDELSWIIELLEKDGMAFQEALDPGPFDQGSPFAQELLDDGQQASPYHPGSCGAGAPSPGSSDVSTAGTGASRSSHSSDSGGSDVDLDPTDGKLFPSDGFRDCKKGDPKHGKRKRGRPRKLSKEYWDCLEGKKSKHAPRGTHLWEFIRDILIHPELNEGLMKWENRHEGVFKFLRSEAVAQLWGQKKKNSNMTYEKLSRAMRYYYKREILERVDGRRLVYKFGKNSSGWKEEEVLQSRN
The following applies: protein: recombinant; tags: N-terminal GST; dsDNA, one strand shown. The gist of the method: as §1

A further test concerns the target CRX (Homo sapiens, UniProt O43186 1-299). The following applies: protein: recombinant; tags: N-terminal GST; dsDNA, one strand shown. The gist of the method: as §1
Another test addresses ETV1 (Homo sapiens, UniProt P50549 1-477). As to conditions: protein: recombinant; tags: N-terminal GST; dsDNA, one strand shown. The gist of the method:
as §1

The target in a further test is T6, ERF (Homo sapiens, UniProt P50548 1-548).
T6 sequence: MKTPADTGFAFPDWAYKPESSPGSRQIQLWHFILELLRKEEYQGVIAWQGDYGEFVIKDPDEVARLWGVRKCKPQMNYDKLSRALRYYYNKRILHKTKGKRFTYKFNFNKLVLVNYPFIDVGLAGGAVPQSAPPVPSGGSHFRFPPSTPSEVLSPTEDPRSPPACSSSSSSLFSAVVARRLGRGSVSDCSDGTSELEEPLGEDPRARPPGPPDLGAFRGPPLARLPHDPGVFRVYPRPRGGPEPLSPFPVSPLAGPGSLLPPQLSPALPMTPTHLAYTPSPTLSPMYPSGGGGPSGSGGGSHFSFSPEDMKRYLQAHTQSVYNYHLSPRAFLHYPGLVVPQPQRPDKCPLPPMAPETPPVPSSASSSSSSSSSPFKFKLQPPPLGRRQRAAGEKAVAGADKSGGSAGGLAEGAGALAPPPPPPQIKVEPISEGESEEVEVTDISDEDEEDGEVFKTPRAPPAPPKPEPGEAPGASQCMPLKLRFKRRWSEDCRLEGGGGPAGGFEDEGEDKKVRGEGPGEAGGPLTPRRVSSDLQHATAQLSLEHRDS
The following applies: protein: recombinant; tags: N-terminal GST; dsDNA, one strand shown. The gist of the method: as §1

A further test deals with T7, ETV3L (Homo sapiens, UniProt Q6ZN32 1-361).
T7 sequence: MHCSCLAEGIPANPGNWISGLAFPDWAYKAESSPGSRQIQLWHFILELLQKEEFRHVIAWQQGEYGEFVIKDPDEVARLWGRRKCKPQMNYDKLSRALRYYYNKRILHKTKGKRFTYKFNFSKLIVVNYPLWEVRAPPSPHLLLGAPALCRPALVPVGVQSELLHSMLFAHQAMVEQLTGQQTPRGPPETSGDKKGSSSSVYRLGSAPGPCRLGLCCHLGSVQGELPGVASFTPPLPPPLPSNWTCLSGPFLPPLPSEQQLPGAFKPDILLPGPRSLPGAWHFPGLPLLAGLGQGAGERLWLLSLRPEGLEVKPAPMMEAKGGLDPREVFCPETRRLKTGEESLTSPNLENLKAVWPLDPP
As to conditions: protein: recombinant; tags: N-terminal GST; dsDNA, one strand shown. In a few lines:
as §1

A further test deals with T8, ETS2 (Homo sapiens, UniProt P15036 1-469).
T8 sequence: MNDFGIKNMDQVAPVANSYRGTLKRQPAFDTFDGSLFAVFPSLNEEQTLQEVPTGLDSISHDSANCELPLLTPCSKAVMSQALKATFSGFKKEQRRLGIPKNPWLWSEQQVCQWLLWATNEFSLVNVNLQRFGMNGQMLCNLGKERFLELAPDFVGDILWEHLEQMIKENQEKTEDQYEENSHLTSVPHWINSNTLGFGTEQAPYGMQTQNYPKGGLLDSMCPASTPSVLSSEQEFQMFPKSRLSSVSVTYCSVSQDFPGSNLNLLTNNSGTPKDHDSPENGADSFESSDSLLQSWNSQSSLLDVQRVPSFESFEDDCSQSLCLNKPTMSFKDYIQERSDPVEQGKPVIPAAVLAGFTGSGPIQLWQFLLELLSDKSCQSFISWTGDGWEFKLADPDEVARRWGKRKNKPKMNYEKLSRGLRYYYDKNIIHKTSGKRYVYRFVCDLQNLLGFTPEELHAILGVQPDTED
As to conditions: protein: recombinant; tags: N-terminal GST; dsDNA, one strand shown. The gist of the method: as §1

In another test the target is T9, SPDEF (Homo sapiens, UniProt O95238 1-335).
T9 sequence: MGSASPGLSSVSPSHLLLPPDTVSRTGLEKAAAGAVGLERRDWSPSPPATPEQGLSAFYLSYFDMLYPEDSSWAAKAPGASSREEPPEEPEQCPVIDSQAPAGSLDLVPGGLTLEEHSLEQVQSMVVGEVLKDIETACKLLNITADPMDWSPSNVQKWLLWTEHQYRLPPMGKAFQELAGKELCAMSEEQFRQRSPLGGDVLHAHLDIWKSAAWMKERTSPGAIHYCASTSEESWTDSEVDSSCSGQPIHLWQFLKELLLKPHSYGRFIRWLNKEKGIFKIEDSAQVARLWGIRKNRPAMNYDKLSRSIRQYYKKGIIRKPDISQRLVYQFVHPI
The following applies: protein: recombinant; tags: N-terminal GST; dsDNA, one strand shown. The gist of the method: as §1

The next test concerns the target T10, ETV7 (Homo sapiens, UniProt Q9Y603 1-341).
T10 sequence: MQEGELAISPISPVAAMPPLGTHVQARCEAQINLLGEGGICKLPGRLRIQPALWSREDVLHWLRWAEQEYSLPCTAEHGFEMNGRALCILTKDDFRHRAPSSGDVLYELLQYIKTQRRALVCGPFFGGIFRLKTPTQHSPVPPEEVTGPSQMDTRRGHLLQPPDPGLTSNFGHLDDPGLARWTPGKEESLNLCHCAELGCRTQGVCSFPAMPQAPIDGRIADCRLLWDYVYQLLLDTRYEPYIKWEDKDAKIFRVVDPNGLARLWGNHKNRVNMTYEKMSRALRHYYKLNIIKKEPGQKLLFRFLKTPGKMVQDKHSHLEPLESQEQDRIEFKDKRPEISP
As to conditions: protein: recombinant; tags: N-terminal GST; dsDNA, one strand shown. In a few lines:
as §1

The target of a further test is T11, ELF5 (Homo sapiens, UniProt Q9UKW6-2 1-255).
T11 sequence: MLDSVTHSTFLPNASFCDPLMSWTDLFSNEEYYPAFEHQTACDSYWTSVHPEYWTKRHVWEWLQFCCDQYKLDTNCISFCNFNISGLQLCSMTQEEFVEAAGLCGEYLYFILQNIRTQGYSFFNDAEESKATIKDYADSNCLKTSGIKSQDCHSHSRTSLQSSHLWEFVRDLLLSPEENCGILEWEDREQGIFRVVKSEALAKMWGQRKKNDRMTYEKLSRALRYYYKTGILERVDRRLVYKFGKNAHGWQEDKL
As to conditions: protein: recombinant; tags: N-terminal GST; dsDNA, one strand shown. In a few lines: as §1

Another test deals with T12, ETV3 (Homo sapiens, UniProt P41162-2 1-143).
T12 sequence: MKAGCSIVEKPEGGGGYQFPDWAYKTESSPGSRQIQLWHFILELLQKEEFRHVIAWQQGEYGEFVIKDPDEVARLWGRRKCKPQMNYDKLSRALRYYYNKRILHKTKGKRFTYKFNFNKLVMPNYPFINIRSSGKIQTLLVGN
As to conditions: protein: recombinant; tags: N-terminal GST; dsDNA, one strand shown. The gist of the method: as §1

Another test has as its target ETV6 (Homo sapiens, UniProt P41212 1-452). As to conditions: protein: recombinant; tags: N-terminal GST; dsDNA, one strand shown. In a few lines:
as §1

Sequence of CRX (O43186 whole entry): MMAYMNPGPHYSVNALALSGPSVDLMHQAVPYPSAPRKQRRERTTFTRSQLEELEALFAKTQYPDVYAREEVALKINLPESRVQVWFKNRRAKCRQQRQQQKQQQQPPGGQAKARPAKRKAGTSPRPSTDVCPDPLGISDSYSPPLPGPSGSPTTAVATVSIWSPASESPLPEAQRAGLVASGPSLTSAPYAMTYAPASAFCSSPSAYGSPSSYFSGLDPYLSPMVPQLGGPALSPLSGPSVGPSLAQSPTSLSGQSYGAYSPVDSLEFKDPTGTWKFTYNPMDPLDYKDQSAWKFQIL
Sequence of ETV6 (P41212 whole entry): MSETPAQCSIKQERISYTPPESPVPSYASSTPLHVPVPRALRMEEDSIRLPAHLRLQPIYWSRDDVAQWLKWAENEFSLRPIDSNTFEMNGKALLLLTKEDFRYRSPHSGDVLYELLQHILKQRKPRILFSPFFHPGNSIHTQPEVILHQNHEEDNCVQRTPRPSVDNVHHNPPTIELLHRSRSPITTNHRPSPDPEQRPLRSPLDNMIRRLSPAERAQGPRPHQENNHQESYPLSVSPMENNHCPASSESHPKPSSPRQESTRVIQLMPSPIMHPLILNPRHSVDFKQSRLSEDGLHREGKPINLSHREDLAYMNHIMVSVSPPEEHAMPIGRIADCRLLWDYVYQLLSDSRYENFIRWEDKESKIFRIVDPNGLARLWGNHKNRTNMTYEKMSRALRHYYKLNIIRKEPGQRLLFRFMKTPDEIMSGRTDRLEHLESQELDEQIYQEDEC
Sequence of ELF4 (Q99607 whole entry): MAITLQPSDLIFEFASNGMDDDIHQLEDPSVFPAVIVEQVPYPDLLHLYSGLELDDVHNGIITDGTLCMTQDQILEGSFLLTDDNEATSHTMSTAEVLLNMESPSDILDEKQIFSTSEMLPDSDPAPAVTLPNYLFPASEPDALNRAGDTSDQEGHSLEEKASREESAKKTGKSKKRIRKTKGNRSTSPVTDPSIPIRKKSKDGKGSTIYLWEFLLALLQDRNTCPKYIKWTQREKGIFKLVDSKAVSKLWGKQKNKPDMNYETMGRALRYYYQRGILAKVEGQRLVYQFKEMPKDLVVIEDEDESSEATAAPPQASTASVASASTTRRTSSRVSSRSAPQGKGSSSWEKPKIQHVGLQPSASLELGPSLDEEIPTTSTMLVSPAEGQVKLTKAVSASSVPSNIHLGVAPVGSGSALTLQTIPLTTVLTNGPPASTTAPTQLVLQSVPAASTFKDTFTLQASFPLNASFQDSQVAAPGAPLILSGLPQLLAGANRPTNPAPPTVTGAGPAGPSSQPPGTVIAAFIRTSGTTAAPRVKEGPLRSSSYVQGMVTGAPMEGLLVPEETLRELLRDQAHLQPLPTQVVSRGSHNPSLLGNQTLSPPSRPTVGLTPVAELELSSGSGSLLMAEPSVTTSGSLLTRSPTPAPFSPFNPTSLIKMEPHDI
Sequence of HSF1 (Q00613 whole entry): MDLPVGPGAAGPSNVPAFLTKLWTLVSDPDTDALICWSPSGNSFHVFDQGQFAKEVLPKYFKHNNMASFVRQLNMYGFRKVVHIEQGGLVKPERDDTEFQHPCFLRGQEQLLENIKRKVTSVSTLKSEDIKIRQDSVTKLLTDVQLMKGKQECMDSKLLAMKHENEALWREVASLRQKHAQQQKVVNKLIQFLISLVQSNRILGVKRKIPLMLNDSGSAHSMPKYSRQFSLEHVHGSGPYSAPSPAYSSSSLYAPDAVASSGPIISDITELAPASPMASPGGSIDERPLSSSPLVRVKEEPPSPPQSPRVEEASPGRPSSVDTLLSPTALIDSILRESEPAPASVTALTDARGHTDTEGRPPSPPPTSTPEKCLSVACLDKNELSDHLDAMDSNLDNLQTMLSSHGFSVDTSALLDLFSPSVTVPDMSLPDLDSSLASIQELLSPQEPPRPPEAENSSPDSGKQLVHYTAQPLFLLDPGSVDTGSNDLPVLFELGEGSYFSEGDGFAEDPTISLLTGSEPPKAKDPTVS
Sequence of ETV5 (P41161 whole entry): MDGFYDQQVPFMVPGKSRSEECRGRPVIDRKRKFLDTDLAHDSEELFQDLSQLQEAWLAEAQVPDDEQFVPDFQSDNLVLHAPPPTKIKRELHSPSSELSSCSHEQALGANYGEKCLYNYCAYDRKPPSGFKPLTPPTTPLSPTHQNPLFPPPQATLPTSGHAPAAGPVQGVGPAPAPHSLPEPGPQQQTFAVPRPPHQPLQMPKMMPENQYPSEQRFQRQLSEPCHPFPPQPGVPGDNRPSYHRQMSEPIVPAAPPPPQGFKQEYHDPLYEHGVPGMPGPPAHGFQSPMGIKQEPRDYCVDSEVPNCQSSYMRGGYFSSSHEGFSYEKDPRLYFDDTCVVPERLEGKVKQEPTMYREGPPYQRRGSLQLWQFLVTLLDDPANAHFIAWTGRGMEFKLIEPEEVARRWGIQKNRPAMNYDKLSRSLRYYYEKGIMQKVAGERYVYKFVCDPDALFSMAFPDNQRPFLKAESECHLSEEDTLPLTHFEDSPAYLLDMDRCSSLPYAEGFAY
Sequence of ETV1 (P50549 whole entry): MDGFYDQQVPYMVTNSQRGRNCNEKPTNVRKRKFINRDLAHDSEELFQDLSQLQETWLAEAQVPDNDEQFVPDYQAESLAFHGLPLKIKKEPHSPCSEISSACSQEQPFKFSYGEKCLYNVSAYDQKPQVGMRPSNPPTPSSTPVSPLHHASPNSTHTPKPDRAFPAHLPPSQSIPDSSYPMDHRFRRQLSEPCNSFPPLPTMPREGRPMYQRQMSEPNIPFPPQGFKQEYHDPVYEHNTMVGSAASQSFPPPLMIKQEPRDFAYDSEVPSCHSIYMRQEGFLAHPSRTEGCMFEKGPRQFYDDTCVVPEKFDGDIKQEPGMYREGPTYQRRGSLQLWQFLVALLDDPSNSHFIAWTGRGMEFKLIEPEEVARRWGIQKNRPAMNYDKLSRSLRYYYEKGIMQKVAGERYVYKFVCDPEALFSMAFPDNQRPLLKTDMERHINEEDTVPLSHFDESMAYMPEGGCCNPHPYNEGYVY

For the sequence TCTCCT, the binding signal in the test with FEV was 1.43 fold enrichment (6-mer frequency, TF over GST control); in the test with ETV5 it was 1.33 fold enrichment (6-mer frequency, TF over GST control); in the test with HSF1 it was 1.55 fold enrichment (6-mer frequency, TF over GST control); with SPIC it was 1.59 fold enrichment (6-mer frequency, TF over GST control); with ELF4, 1.51 fold enrichment (6-mer frequency, TF over GST control); with ELK4, 1.38 fold enrichment (6-mer frequency, TF over GST control). Moreover, the binding signal is 1.43 fold enrichment (6-mer frequency, TF over GST control) with ETV2; 1.7 fold enrichment (6-mer frequency, TF over GST control) with ELF3; 1.55 fold enrichment (6-mer frequency, TF over GST control) with CRX; 1.49 fold enrichment (6-mer frequency, TF over GST control) with ETV1; 1.34 fold enrichment (6-mer frequency, TF over GST control) with ERF; 1.73 fold enrichment (6-mer frequency, TF over GST control) with ETV3L. The binding signal with ETS2 is 1.52 fold enrichment (6-mer frequency, TF over GST control); with SPDEF it was 1.32 fold enrichment (6-mer frequency, TF over GST control); with ETV7 it was 1.46 fold enrichment (6-mer frequency, TF over GST control); with ELF5, 1.41 fold enrichment (6-mer frequency, TF over GST control); in the test with ETV3, 1.41 fold enrichment (6-mer frequency, TF over GST control); with ETV6, 1.44 fold enrichment (6-mer frequency, TF over GST control).

(Values after paper PMC7862700, “An all-to-all approach to the identification of sequence-specific readers for epigenetic DNA modifications on cytosine”.)
